From PubChem BioAssay
Shown are actives, neighbours in structure and some others; about 4% of the full set was active somewhere.
TROY NFkB inh: TROY signaling inhibition | Q293 LMP1-TROYcd NF-kB luciferase reporter, 4 h | inhibition, % at 10 µM | actives 0.98% (n = 360,000) | AID 1347056;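 active = compounds whose plate-normalised and pattern-corrected inhibition of the luciferase reporter signal at the single screening dose is 50% or more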
HIF-2a block: inhibitors of HIF-2a. inhibition, % at 18.8 µM. AID 624352. actives 0.72% (n = 360,000). 786-0 RCC cells HIF-2a reporter, luciferase luminescence, overnight;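 active = inhibition of the luminescence signal of 40% or more relative to plate controls, in a single-dose primary screen at 18.75 µM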
Peg3 prom inh: Peg3 promoter activity inhibition; inhibition, % at 20 µM; actives 1.7% (n = 360,000); HeLa PEG-Prom luciferase reporter, luminescence, overnight;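 active = inhibition of at least 50% at 20 µM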
EBV LMP1 NFkB: inhibitors of Epstein-Barr LMP1-induced NF-kappaB reporter; LMP1-induced NF-kappaB luciferase reporter cells, luminescence; AID 504558; inhibition, % at 12.5 µM; actives 0.69% (n = 350,000); in the data active = inhibition above about 41%; inconclusive = no clear call, values can overlap the other calls;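 note: 0% = neutral control wells and 100% = reference inhibitor control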
TWEAK Fn14 block: blocks TWEAK-Fn14 interaction in a reporter cell assay; actives 2% (n = 360,000); inhibition, % at 10 µM; TWEAK-stimulated Fn14 reporter cells, luciferase luminescence, 8 h; in the data active = inhibition above about 50%
TRPM1 prom inh: inhibitors of MITF-driven TRPM1 promoter in melanoma cells | SK-MEL-5 TRPM1 promoter luciferase, 24 h | inhibition, % at 12.5 µM | actives 0.83% (n = 330,000) | AID 488899;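 active = mean inhibition across replicates of 60% or more, whatever share of single replicates reaches that level; inconclusive = some that reach 60%, reason not given; inactive = mean inhibition across replicates below 60%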
Starred values were filed as active, the others as inactive; ? = inconclusive; . = no result shown; ! = not active in a repeat.

SMILES	TROY NFkB inh	HIF-2a block	Peg3 prom inh	EBV LMP1 NFkB	TWEAK Fn14 block	TRPM1 prom inh
Cn1c(=O)c(C(=O)Nc2ccccc2S(N)(=O)=O)c(O)c2ccccc21	-20	-156	-76	-27	3	-14
CN(CCCC(=O)O)c1ccc(N=Nc2ccc([N+](=O)[O-])cc2)cc1	46	-195	-208	-4	37	-3
O=C1/C(=C/c2ccccc2Cl)SC(=S)N1CCC(=O)N1CCCCC1CCO (stereo not given)	1	20	55*	1	4	9
OC(COc1ccc2cc(Br)ccc2c1)CN1CCCC1 (stereo not given)	55*	-75	-10	-13	51*	-61
O=C(CN1CSCC1=O)N1CCN(S(=O)(=O)c2cc(C(F)(F)F)ccc2Cl)CC1	-12	7	6	0	-14	6
O=C(Nc1ccc(N2CCOCC2)c(Cl)c1)c1c(F)c(F)c(F)c(F)c1F	10	29	52*	-14	-21	-1
O=[N+]([O-])c1cc([N+](=O)[O-])c2cc3ccccc3nc2c1	33	15	92*	-8	93*	54
COc1ccc(C)cc1Nc1nc(N)c2cc(OC)c(OC)cc2n1	-14	8	84*	12	-19	74*
NC1C2CN(c3nc4c(cc3F)c(=O)c(C(=O)O)cn4-c3ccc(F)cc3F)CC12 (stereo not given)	-14	-1	41	-2	-13	7
C(CCN1CCOCC1)CN1CCOCC1	64*	-2	8	.	-9	.
CCN(CC)CCCNC(=O)CSc1c2c(nc3cc(Cl)ccc13)CCCC2	13	15	96*	-2	1	16
O=C1c2ccccc2CN1c1ccccc1	-54	-267	-246	-16	-25	-70
CCN(C(=O)COC(=O)CCOc1cc(C)ccc1C)c1c(N)n(Cc2ccccc2)c(=O)[nH]c1=O	-9	20	12	2	-6	12
CCOC(=O)c1ccc(Oc2nc(N(C)C)nc(N(C)C)n2)cc1	4	19	1	-1	19	-4
Cc1cccc(N2CCN(C(=O)CCC(=O)N3CC(C)Oc4ccc(C)cc43)CC2C)c1 (stereo not given)	20	11	33	-9	22	.
O=C(C1CCCN(c2ncnc3c2nc2n3CCCCC2)C1)N1CCN(c2ccc(F)cc2)CC1 (stereo not given)	3	6	45	3	22	8
CCCCCOc1ccc(Br)cc1/C(C)=N/NC1=NCCN1	36	31	81*	-4	20	70*
Cc1onc(-c2ccccc2)c1NC(=O)Nc1c(-c2ccccc2)noc1C	-10	20	-6	1	0	5
COc1cc(/C=N/NC(=O)c2cccc(S(=O)(=O)N3CCOCC3)c2)cc(OC)c1O	1	16	0	65*	-6	13
COc1ccc(N2CCN(c3ncnc4c3[nH]c3ccccc34)CC2)cc1	76*	-2	29	48*	77*	29
CCCCCc1cc(=O)oc2c(C(CCN3CCCC(C)C3)c3ccc(OC)cc3)c(OC)cc(OC)c12 (stereo not given)	16	7	96*	13	-12	47
COc1cccc(/C=C2\CCC(C3CCCC3)C2=O)c1 (stereo not given)	5	-227	-185	-16	8	-60
Cc1ccc(O)c(NC(=S)NC(=O)/C=C/c2ccccc2)c1	-8	-38	-17	0	-3	7
O=C(NC1CC1)c1ccc(-c2nc3ccccc3s2)s1	71*	47*	62*	42*	97*	56
COc1ccc(C)cc1NC(=O)C(Sc1nnc(-c2ccncc2)n1-c1ccc(Cl)cc1)c1ccccc1 (stereo not given)	39	7	22	1	10	-2
SMILES	TROY NFkB inh	HIF-2a block	Peg3 prom inh	EBV LMP1 NFkB	TWEAK Fn14 block	TRPM1 prom inh
O=[N+]([O-])c1ccc(S(=O)(=O)N2CCN=C2SCc2ccc(F)cc2)cc1	-10	8	16	-12	0	18
CCCCCc1cc(=O)oc2c(C(CCN3CCN(c4ccccc4)CC3)c3ccc4c(c3)OCO4)c(OC)cc(OC)c12 (stereo not given)	-4	9	-2	-9	9	10
Cc1nc(SCC(=O)NCc2ccco2)c2c(C)c(C)sc2n1	-1	5	8	2	-9	0
COc1ccccc1CNC(=O)N1CCN(c2ccccc2Cl)CC1	5	-12	9	-4	-10	-11
Cc1ccc(Cn2c(=N)n(CC(=O)c3ccc([N+](=O)[O-])cc3)c3ccccc32)cc1	9	8	102*	-1	-5	98*
COc1ccc(CC2(CO)CCN(S(=O)(=O)c3cccc4cccnc34)CC2)cc1	14	-4	-37	8	56*	0
COc1ccc(C)cc1NC(=O)CCNC(=O)Cn1cnc2ccccc2c1=O	-9	15	4	1	-2	-7
O=C(Cc1ccccc1)Nc1scc(-c2ccccc2)c1C(=O)N1CCOCC1	-13	-17	-7	-4	-6	12
Cc1ccc(S(=O)(=O)Nc2ccc(O)c3ncccc23)cc1	15	20	17	6	1	51
CCC(=O)N1CCN(c2nc3ccc(Br)cc3s2)CC1	-29	-282	-321	33	-10	-64
COc1cc(NC(=O)C2=C(N3CCOCC3)/C(=C\c3ccc(Cl)cc3Cl)CC2)cc(OC)c1OC	34	19	24	20	52*	6
CCOC(=O)C1=CCN(S(=O)(=O)c2ccc(Br)cc2)C1c1ccc(C)cc1 (stereo not given)	-4	-10	30	.	1	.
CN1CCN(C(=O)/C(=C/c2ccc([N+](=O)[O-])cc2)NC(=O)c2ccccc2)CC1	3	1	10	-1	54*	0
Cc1ccc(C)c(N2CCN(C(=O)c3ccc(CS(=O)(=O)c4ccccc4C)o3)CC2)c1	12	16	37	6	55*	29
CCCn1c(SCC(=O)N2c3ccccc3Sc3ccccc32)nc2c1c(=O)n(C)c(=O)n2C	50*	16	27	14	-25	0
c1ccc(CNc2ncnc3ccccc23)cc1	28	4	7	22	52*!	5
O=C(NC(c1ccc(Cl)cc1)c1ccccn1)C1CCN(CCOc2ccc(Cl)cc2Cl)CC1 (stereo not given)	30	-22	100*	.	-33	.
O=C(C1CC(=O)N(c2ccc3c(c2)OCCO3)C1)N1CCN(S(=O)(=O)c2cccc(F)c2)CC1 (stereo not given)	1	3	15	-1	18	-1
CCOC(=O)c1[nH]c2ccc(Cl)cc2c1-c1ccccc1	3	14	11	26	7	-1
CC(C)Oc1ccc(CSC(=N)N)cc1	-2	-4	3	-5	65*	5
O=C(CNC(=O)c1ccccc1)N/N=C/c1ccc([N+](=O)[O-])s1	-22	-13	-25	13	-8	63*
COc1ccc(/C=C/c2nc(N)nc(-c3ccccc3O)n2)cc1OC	13	-109	29	-7	55*	0
